Consider eight molecules from PubChem BioAssay (NCATS).

A short description of assay [1]: qHTS assay for small molecule agonists of retinoid X receptor alpha signaling (AID 588544).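 On activation: 0% = DMSO basal wells and 100% = reference agonist.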 The conditions noted are these: HEK293T RXRa-UAS-bla, beta-lactamase reporter, 18 h; 530 nm emission.
For assay [2], the target named is Retinoic acid receptor RXR-alpha (Homo sapiens) (UniProt P19793). Described as above. The note with it: HEK293T RXRa-UAS-bla, beta-lactamase reporter, 18 h; series mostly up to 76.7 µM.
Assay [3] can be described thus: qHTS assay for small molecule antagonists of retinoid X receptor alpha signaling (AID 588546; active means well fitted inhibition curve with a large enough effect in the signal ratio, with a control signal flat, not every such curve was filed as active; the % refers to the signal ratio;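 further: cells stimulated with 9-cis-retinoic acid as agonist; on the % scale 0 is the no-effect control and ±100 the full control effect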). The note with it: HEK293T RXRa-UAS-bla, beta-lactamase ratio, antagonist mode; measured here: W530 green channel, cytotoxicity proxy. In outline: (§1)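 Beta-lactamase reporter inhibition, read as CCF4 fluorescence ratio (ex 405, em 460/530 nm) after 2 h at RT. HEK293T UAS-bla cells, 2500/well, were stimulated with 9-cis-RA at 500 or 100 nM final alongside test compound for 18 h at 37 C.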
A general note: qHTS replaces the single test concentration by a dilution series.

Assay [4] addresses Retinoic acid receptor RXR-alpha (Homo sapiens) (UniProt P19793). The description is as above. The note with it: HEK293T RXRa-UAS-bla, beta-lactamase ratio, antagonist mode. In outline: as §1
Assay [5] deals with Thyroid hormone receptor beta (Homo sapiens) (UniProt P10828). The experiment in a line: qHTS assay for small molecule antagonists of thyroid hormone receptor beta signaling (AID 588547; active means well fitted inhibition curve with a large enough effect in the signal ratio, with a control signal flat, not every such curve was filed as active; the % refers to the signal ratio;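 further: cells stimulated with 0.4 nM T3 agonist during compound exposure; on the % scale 0 is the no-effect control and ±100 the full control effect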). The note with it: TR-UAS-bla HEK293, beta-lactamase ratio, antagonist mode, 18 h. In outline: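 Inhibition of T3-driven (0.4nM final) beta-lactamase reporter activity was measured over 0.59 nM to 92 uM compound after 18 h at 37 C. The cells were GripTite HEK293 TR-UAS-bla in charcoal/dextran-stripped serum, with CCF4 ratio read-out and IC50 from Hill fits.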

Assay [6] addresses Voltage-gated inwardly rectifying potassium channel KCNH2 (Homo sapiens) (UniProt Q12809). The experiment in a line: qHTS Assay for Small Molecule Inhibitors of the Human hERG Channel Activity (AID 588834; active means well fitted curve in the direction sought with a large enough effect; an effect the other way counts as inactive or inconclusive;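 further: top concentration of the series differs between compounds; on the % scale 0 is the no-effect control and ±100 the full control effect; lower thallium flux fluorescence means stronger hERG block; nearly all actives have a fitted effect of over 50% in size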). The conditions noted are these: U2OS BacMam hERG, FluxOR thallium flux fluorescence; series mostly up to 92.2 µM. In short, it runs like this: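 Thallium serves as surrogate for K+ influx through BacMam-delivered hERG in U2OS cells. Compounds are added for about 10 minutes after dye loading; stimulation buffer then starts flux, monitored kinetically on FDSS.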

Assay [7] is described as follows: qHTS assay for small molecule activators of the p53 signaling pathway (AID 651743; active means well fitted activation curve with a large enough effect in the signal ratio, not every such curve was filed as active; the % refers to the signal ratio; further: % of control where 0% means no effect). The conditions noted are these: HCT-116 p53RE-bla, beta-lactamase FRET ratio, 16 h; stronger effect = higher value. In short, it runs like this:
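A beta-lactamase reporter under p53 response element control, stably carried by HCT-116 cells, reported pathway activation. Test compounds were applied for 16 hours at 37 C, and fluorescence was measured 2 hours after adding the B/G FRET substrate.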

Assay [8] can be described thus: qHTS assay for small molecule activators of the nuclear factor-kappa B (NF-kB) signaling pathway (AID 651749; active means well fitted activation curve with a large enough effect in the signal ratio; the % refers to the signal ratio; further: % of control where 0% means no effect). The conditions noted are these: NF-kB-bla ME-180 cells, beta-lactamase FRET ratio, 16 h; stronger effect = higher value. In short, it runs like this: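 FRET-based beta-lactamase detection in ME-180 cells reports NF-kB response-element-driven transcription following overnight (16 hr) compound treatment.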

Assay [9] in a line: qHTS assay for small molecule disruptors of the mitochondrial membrane potential - 1 hr assay (AID 651754). Further: on the % scale 0 is the no-effect control and ±100 the full control effect; nearly all actives have a fitted effect of over 35% in size. The conditions noted are these: series mostly up to 92.2 µM. In short, it runs like this:
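Read-out: dye fluorescence at 490 nm ex/535 nm em (monomers) and 540 nm ex/590 nm em (aggregates) in HepG2 cells. Compound exposure 1 hr at 37C, followed by 30 min dye loading.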

A short description of assay [10]: qHTS assay for small molecule disruptors of the mitochondrial membrane potential - 5 hr assay (AID 651755). Further: on the % scale 0 is the no-effect control and ±100 the full control effect; nearly all actives have a fitted effect of over 40% in size. The conditions noted are these: JC-1-type ratio dye; series mostly up to 92.2 µM. In short, it runs like this: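 Membrane-potential dye readout: red aggregate (540 ex/590 em) versus green monomer (490 ex/535 em) fluorescence after 30 min dye loading, following 5 hr compound exposure at 37C of overnight-plated HepG2 cells.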

The target in assay [11] is Tumor necrosis factor (Homo sapiens) (UniProt P01375). In words: qHTS assay to identify small molecules that stimulate Tumor Necrosis Factor-alpha (TNF-alpha) secretion (AID 651757; active means well fitted curve in the direction sought with a large enough effect in the signal ratio; the % refers to the signal ratio; further: 0% is about no effect). The conditions noted are these: Human cells, HTRF 665/615 ratio; series mostly up to 92.2 µM. In short, it runs like this: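 THP-1 cells, 3000/well; compound 17 hrs, 37 C; add cryptate/XL665 anti-TNF-alpha antibody pair; 3 hr RT; TR-FRET (HTRF) read of secreted TNF-alpha. Quantitative HTS format.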

Assay [12] can be described thus: qHTS assay for environmental chemicals that activate the Aryl hydrocarbon Receptor (AhR) signaling pathway (AID 651777; active means well fitted curve in the direction sought with a large enough effect; an effect the other way counts as inactive or inconclusive; further: % of control where 0% means no effect; nearly all actives have a fitted effect of over 15% in size). The note with it: 1A2-DRE human hepatoma cells, luciferase, 24 h; activation: stronger effect = higher value. In short, it runs like this:
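Luminescence read-out: One-Glo added for 30 min at RT after 24 hr compound treatment (37 C, 5% CO2) of human hepatoma cells expressing a DRE/CYP1A2 promoter–luciferase reporter; increased signal indicates AhR activation.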

In assay [13] the target is Peroxisome proliferator-activated receptor alpha (Homo sapiens) (UniProt Q07869). In words: qHTS assay for small molecule agonists of the peroxisome proliferator-activated receptor alpha (PPARalpha) signaling pathway (AID 651778; active means well fitted curve in the direction sought with a large enough effect; an effect the other way counts as inactive or inconclusive; further: % of control where 0% means no effect). The conditions noted are these: PathHunter PPARalpha complementation, chemiluminescence, 6 h; stronger effect = higher value. In short, it runs like this:
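Chemiluminescence from complemented enzyme reported PPARalpha activation in cells after 6 hr of compound treatment at 37 C. The detection reagent was incubated for 60 min at room temperature, and compounds were scored as agonists.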

The target of assay [14] is Nuclear receptor ROR-gamma (Homo sapiens) (UniProt P51449). The experiment in a line: qHTS assay for small molecule antagonists of the retinoid-related orphan receptor gamma (ROR-gamma) signaling pathway (AID 651802; active means well fitted curve in the direction sought with a large enough effect; an effect the other way counts as inactive or inconclusive;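 further: CHO cells with doxycycline-induced ROR-gamma expression; luciferase reporter luminescence driven by ROR response element; on the % scale 0 is the no-effect control and ±100 the full control effect; nearly all actives have a fitted effect of over 60% in size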). The note with it: ROR-gamma antagonist cell reporter assay; series mostly up to 92.2 µM. In short, it runs like this:
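Luciferase read-out: ONE-Glo luminescence after 30 min at room temperature, following 16hr doxycycline induction at 37C, 5% CO2 of CHO cells with TET-inducible ROR and RORE-LUC reporter; decreased luminescence = reduced reporter activity.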

Assay [15] is described as follows: qHTS assay for small molecule agonists of the antioxidant response element (ARE) signaling pathway measured by Nrf2-dependant transcriptional activity (AID 720636; active means well fitted curve in the direction sought with a large enough effect in the repeat runs; an effect the other way counts as inactive or inconclusive;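 further: HepG2 cells with an ARE-driven luciferase reporter; % of control where 0% means no effect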). The conditions noted are these: ARE-luc HepG2, Nrf2 luciferase reporter, 16 h; series mostly up to 92.4 µM. In outline: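 HepG2 ARE-luc reporter line, 1% dialyzed FBS; 6 hr attachment at 37 C, compound pinned in, 16 hr at 37 C/5% CO2; ONE-Glo, 30 min RT, luminescence read.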

Assay [16] can be described thus: qHTS assay for small molecule antagonists of the retinoid-related orphan receptor gamma (ROR-gamma) signaling pathway - cell viability counter screen (AID 720652; active means well fitted curve in the direction sought with a large enough effect in the repeat runs; an effect the other way counts as inactive or inconclusive;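 further: CHO reporter cells with doxycycline-induced ROR-gamma expression; compound exposure lasted 16 hr before ATP read; on the % scale 0 is the no-effect control and ±100 the full control effect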). The conditions noted are these: RORgamma reporter cell line viability counter screen; series mostly up to 92.2 µM. In outline: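 CHO RORE-LUC/TET-ROR line, 1,000 cells/well, 37 C 5% CO2 5 hr; cpd or DMSO + doxycycline induction, 16 hr. CellTiter-Glo, 30 min RT, luminescence = ATP content.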

Assay [17] can be described thus: qHTS assay for small molecule agonists of the antioxidant response element (ARE) signaling pathway measured by Nrf2-dependant transcriptional activity - cell viability counter screen (AID 720653; active means well fitted curve in the direction sought with a large enough effect in the repeat runs; an effect the other way counts as inactive or inconclusive; further: on the % scale 0 is the no-effect control and ±100 the full control effect). The conditions noted are these: ARE-bla HepG2 viability, CellTiter-Glo ATP luminescence, 16 h; stronger effect = lower value. In short, it runs like this: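 Cytotoxicity counter screen: intracellular ATP quantified by CellTiter-Glo luminescence in the same ARE-bla HepG2 plates, after 16 h compound exposure and a 2 h beta-lactamase substrate step.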

Assay [18] addresses Thyroid hormone receptor beta (Homo sapiens) (UniProt P10828). The experiment in a line: qHTS assay for small molecule agonists of thyroid hormone receptor beta signaling (AID 588545).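 Further: 0% = DMSO only and 100% = 10 nM T3.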 The note with it: TR-UAS-bla GripTite HEK 293, beta-lactamase ratio, agonist mode, 18 h, percent of T3 response, DMSO as zero; series mostly up to 76.7 µM. In short, it runs like this: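 Efficacy and EC50 values derive from Hill fits of qHTS titration data, normalized to 10 nM T3 and DMSO-only wells. HEK 293 reporter cells were stimulated for 18 hrs at 37 C, with beta-lactamase activity measured by CCF4 fluorescence.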

Assay [19] is described as follows: qHTS assay for small molecule agonists of the antioxidant response element (ARE) signaling pathway (AID 651741; active means well fitted activation curve with a large enough effect in the signal ratio; the % refers to the signal ratio; further: % of control where 0% means no effect). The note with it: HepG2 ARE-bla reporter, beta-lactamase FRET ratio, 16 h; series mostly up to 96 µM. In short, it runs like this: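 Agonist activity is measured as ARE-driven beta-lactamase expression in a stable HepG2 reporter line, using 16 h compound treatment at 37 C and a FRET substrate fluorescence readout after 2 h.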

The nature of assay [20]: qHTS assay to identify small molecules that stimulate interleukin-8 (IL-8) secretion (AID 651758; active means well fitted activation curve with a large enough effect in the signal ratio; the % refers to the signal ratio; further: 0% is about no effect). The note with it: HTRF ratio (665/615); series mostly up to 92.2 µM. In outline:
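Secreted IL-8 measured homogeneously by TR-FRET (two labelled anti-IL-8 antibodies, 1-3 h at room temperature) after a 16 h, 37 C compound treatment of THP-1 cells at 2000 cells/well.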

Records with an inconclusive call do not appear. Calls of active or inactive are those of the source. Unless noted, the call rests on the fitted dose curve.

Sequence of Thyroid hormone receptor beta (Homo sapiens) (P10828 whole entry, looked up): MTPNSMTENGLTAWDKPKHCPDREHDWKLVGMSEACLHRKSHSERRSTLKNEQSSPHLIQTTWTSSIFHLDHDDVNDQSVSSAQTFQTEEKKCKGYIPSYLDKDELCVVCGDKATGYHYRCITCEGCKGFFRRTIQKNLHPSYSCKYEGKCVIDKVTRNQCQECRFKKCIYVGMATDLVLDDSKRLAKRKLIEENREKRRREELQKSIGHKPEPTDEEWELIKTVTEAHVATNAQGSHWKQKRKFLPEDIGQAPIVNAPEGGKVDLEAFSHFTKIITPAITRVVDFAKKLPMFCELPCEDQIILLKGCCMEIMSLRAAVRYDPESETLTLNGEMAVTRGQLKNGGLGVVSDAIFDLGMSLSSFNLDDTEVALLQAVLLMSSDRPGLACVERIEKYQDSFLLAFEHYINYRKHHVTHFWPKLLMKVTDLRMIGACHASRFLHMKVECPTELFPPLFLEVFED
Sequence of Tumor necrosis factor (Homo sapiens) (P01375 whole entry, looked up): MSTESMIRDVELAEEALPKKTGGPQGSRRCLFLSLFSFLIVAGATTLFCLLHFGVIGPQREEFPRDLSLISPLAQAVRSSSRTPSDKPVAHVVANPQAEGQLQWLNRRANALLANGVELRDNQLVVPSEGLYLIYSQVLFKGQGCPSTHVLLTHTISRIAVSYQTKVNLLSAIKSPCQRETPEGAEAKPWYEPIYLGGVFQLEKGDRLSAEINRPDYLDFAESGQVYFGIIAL
Sequence of Voltage-gated inwardly rectifying potassium channel KCNH2 (Homo sapiens) (Q12809 whole entry, looked up): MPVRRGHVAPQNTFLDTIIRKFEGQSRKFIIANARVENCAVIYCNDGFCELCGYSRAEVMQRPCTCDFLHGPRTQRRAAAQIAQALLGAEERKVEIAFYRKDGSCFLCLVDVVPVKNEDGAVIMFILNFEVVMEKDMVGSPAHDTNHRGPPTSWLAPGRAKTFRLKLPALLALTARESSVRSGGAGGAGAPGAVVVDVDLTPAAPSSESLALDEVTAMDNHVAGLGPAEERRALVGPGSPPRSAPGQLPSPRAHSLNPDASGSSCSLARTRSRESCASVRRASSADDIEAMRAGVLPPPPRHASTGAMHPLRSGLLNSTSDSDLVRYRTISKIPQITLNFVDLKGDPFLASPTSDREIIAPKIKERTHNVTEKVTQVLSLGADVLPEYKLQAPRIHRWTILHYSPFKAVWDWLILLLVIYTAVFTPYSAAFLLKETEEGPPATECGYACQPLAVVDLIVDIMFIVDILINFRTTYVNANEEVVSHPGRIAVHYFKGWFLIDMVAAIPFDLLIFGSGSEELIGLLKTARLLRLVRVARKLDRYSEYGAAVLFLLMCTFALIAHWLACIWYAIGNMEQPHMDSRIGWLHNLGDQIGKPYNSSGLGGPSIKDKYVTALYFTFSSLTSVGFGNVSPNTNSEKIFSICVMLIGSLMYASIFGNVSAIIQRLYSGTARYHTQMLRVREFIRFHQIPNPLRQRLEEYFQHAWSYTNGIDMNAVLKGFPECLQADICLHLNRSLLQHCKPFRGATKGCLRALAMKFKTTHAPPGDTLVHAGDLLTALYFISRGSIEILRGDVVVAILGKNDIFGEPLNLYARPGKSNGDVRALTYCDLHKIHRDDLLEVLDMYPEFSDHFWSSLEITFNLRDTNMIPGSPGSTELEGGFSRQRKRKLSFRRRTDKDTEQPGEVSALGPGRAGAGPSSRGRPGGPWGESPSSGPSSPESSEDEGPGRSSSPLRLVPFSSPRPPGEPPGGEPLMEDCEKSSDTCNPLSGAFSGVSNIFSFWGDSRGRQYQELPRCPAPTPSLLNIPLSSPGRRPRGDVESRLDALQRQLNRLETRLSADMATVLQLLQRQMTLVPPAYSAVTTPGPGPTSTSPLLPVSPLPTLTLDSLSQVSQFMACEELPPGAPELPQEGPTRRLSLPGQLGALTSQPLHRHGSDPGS
Sequence of Peroxisome proliferator-activated receptor alpha (Homo sapiens) (Q07869 whole entry, looked up): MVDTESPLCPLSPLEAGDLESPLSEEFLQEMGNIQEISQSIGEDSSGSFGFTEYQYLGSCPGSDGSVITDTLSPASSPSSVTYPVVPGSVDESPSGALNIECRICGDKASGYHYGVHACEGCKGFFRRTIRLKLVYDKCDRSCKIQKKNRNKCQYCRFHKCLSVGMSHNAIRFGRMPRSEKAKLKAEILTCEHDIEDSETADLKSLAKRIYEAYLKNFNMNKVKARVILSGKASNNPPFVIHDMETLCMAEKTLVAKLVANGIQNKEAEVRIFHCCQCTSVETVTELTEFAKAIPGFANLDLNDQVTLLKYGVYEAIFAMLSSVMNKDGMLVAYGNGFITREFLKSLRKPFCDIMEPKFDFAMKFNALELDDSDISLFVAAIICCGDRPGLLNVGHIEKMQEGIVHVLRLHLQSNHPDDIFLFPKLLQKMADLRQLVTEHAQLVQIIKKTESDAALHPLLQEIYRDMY
Sequence of Retinoic acid receptor RXR-alpha (Homo sapiens) (P19793 whole entry, looked up): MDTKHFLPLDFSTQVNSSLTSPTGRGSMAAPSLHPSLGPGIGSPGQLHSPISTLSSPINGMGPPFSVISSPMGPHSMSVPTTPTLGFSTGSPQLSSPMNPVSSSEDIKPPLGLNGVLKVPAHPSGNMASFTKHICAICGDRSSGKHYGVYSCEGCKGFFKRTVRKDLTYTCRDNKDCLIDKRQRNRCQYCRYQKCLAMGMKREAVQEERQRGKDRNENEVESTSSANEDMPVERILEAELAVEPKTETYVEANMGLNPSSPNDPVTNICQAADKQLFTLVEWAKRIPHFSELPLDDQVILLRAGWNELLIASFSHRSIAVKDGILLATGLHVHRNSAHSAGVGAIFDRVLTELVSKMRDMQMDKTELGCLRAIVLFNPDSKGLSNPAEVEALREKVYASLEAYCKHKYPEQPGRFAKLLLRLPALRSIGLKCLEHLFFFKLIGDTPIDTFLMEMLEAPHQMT
Sequence of Nuclear receptor ROR-gamma (Homo sapiens) (P51449 whole entry, looked up): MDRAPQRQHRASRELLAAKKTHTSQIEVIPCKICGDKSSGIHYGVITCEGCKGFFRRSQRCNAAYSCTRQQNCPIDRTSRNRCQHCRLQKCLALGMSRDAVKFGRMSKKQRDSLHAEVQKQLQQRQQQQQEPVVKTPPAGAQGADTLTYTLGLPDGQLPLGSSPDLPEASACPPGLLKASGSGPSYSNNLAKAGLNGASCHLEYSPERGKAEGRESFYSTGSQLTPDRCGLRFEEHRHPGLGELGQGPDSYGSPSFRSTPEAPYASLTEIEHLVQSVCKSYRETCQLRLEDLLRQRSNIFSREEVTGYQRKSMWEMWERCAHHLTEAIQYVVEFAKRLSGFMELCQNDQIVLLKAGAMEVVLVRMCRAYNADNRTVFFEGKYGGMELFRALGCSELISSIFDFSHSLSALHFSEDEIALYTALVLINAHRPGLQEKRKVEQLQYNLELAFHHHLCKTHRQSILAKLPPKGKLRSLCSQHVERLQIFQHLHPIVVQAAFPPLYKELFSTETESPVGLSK

`CCCC=O`: the max response in [1] is -4.54%; in assay [3] it was 6.82%; in [4] it was 14.7% (inactive); in assay [13], 2.48% (inactive); in assay [17], -6.36% (inactive). The result in [2] and in assay [15] was inactive. In addition, the activity change % (negative = inhibition) in [5] is -7% (inactive). In addition, the Potency entry in assay [6], in assay [9], in assay [10], in assay [11], in assay [14] and in [16] was “inactive” each time. Further, the activation in [7] is -2.76% (inactive); in [8] it was -4.7% (inactive); in assay [12] it was -0.933% (inactive).
As to `CC(=O)c1ccc([N+](=O)[O-])cc1`, the max response in assay [1] is -7.91%; in [3] it was 4.7%; in assay [13], -2.88% (inactive); in [17] it was 19% (inactive). In addition, the result in [2], in assay [18] and in assay [15] was inactive. In addition, in [5], the activity change % (negative = inhibition) is -0.995% (inactive). Also, the Potency result in assay [6], in [9], in assay [10], in assay [11] and in [16] was “inactive” throughout. Also, the results for the activation in assay [8] and in [12] were 0.321% (inactive) and 0.202% (inactive), respectively.
With `Cc1ccccc1C(=O)O`, the max response in assay [1] was -19.5%; in assay [3], -2.02%; in assay [4], 37.3% (inactive); in assay [13] it was -0.184% (inactive); in assay [17], 0.515% (inactive). Further, the call in assay [2] and in [15] was inactive. Further, the activity change % (negative = inhibition) in assay [5] is -4.62% (inactive). Further, the Potency result in assay [19], in assay [11], in assay [14] and in [16] was “inactive” each time. Moreover, the activation in [8] was -1.6% (inactive).
Consider `Cc1c(C(=O)O)cccc1[N+](=O)[O-]`, for which the max response in assay [1] is -9.97%; in [3] it was -4.5%; in [13], -0.685% (inactive); in assay [17], 17.9% (inactive). For the same molecule, the result in [2], in assay [18] and in assay [15] was inactive. The activity change % (negative = inhibition) in assay [5] was 12.8% (inactive). The activation in [7] is 1.1% (inactive); in assay [8], 0.0023% (inactive); in assay [12] it was 1.63% (inactive). The Potency result in assay [10], in assay [11], in assay [14] and in assay [16] was “inactive” in each case.
Turning to `CCOc1ccc(NC(C)=O)cc1N`, the max response in [1] was 3.78%; in assay [13], -2.02% (inactive); in assay [17] it was -8.42% (inactive). The call in assay [2], in [18] and in [15] was inactive. Further, the activity change % (negative = inhibition) in [5] was 2.46% (inactive). Also, the Potency entry in [6], in assay [19], in assay [9], in assay [20], in [14] and in assay [16] was “inactive” in each case. The activation in assay [7] was -6.53% (inactive); in assay [8] it was -1.6% (inactive).
Regarding `COc1cccc(N)c1`, the values for the max response in assay [1], in assay [13] and in assay [17] were 15.1%, -3.67% (inactive) and 10.6% (inactive), respectively. Besides, the call in [2], in [18] and in [15] was inactive. The activity change % (negative = inhibition) in assay [5] was -9.05% (inactive). Moreover, the Potency entry in [9], in [10], in assay [11], in [14] and in assay [16] was “inactive” each time.
As to `CCCOCC(C)O` (centres undefined), the max response in assay [1] was -2.42%; in [3], -6.13%; in assay [4], 0.524% (inactive); in assay [13] it was -5.25% (inactive); in assay [17] it was 8.24% (inactive). The result in assay [2] and in assay [15] was inactive. Besides, the activity change % (negative = inhibition) in assay [5] was 0.569% (inactive). Moreover, the Potency result in assay [9], in assay [10], in assay [11], in assay [14] and in [16] was “inactive” in each case. In addition, the activation in assay [12] is 1.17% (inactive).
For the molecule `Cc1cccc2cccnc12`, the values for the max response in assay [1], in [13] and in [17] were -2.92%, 3.59% (inactive) and -7.04% (inactive), respectively. Further, the molecule was called inactive in assay [2], in [18] and in assay [15]. Besides, the activity change % (negative = inhibition) in [5] was -0.45% (inactive). For the same molecule, the Potency entry in assay [6], in assay [9], in [10], in assay [11] and in assay [14] was “inactive” each time. Besides, the activation in assay [12] is -0.26% (inactive).
